# Assay results published in PubChem BioAssay (Tox21).
# Several values for one entry are separate records, joined by “and”; a condition that tells them apart may be missing. Identical values can stand only once. Records with an inconclusive call do not appear. Where a call stands in place of a potency, no number is given. Some structures have more than one record in an assay (separate samples or runs), and their calls can disagree. Activity calls are given as the source filed them. Calls come from the whole dose curve.
# Test: qHTS assay to identify small molecule agonists of H2AX - cell viability counter screen (AID 1224847); note: nearly all actives have a fitted effect of over 30% in size
# Details: CHO-K1 viability, CellTiter-Glo luminescence, 3 h; series mostly up to 154 µM
# Description: National Center for Advancing Translational Sciences [NCATS]
# NIH Chemical Genomics Center [NCGC]
# U.S. Environmental Protection Agency [EPA]
# National Institutes of Environmental Health Sciences [NIEHS]
# National Toxicology Program [NTP]
# U.S. Food and Drug Administration [FDA]
# HTRF phospho-H2AX (Ser139) assay (Cisbio Bioassays, US) enables the quantitative detection of the histone variant H2AX when phosphorylated on serine 139. When double-stranded DNA breaks, either by ionizing radiation or endogenous physiological processes, H2AX becomes phosphorylated at Ser139. This phospho-Ser139 serves as a sensitive biomarker for the detection of such breaks, localizing the site of DNA repair. So, HTRF phospho-H2AX Ser139 is a pertinent assay to study genome stability, the cell cycle, DNA repair, and it serves as a biomarker for cancer, and to understand aging. Wild type CHO-K1 cells were used to identify the inducers of Phospho-H2AX Ser 139 from the Tox21 compound collections. Also cytotoxicity of the Tox21 10K compound library against the CHO-K1 cell line was tested by measuring the cell viability using CellTiter-Glo assay (Promega, Madison, WI).
# Tox21 Assay Protocol Summary:
# The CHO-K1 cells suspended in culture medium containing 10% FBS were dispensed at 1000 cells/ 3 ul/well in 1536-well white wall/solid bottom plates (Greiner Bio-One North America, NC) using a Multidrop Combi (Thermo Fisher Scientific Inc., Waltham, MA). After the assay plates were incubated at 37C overnight, 23 nl of compounds at 15 concentrations (from 5-48 columns) or positive control (from 1 to 4 columns) were transferred to the assay plates using a Pintool station (Wako, San Diego, CA) into each well resulting in a final DMSO concentration of 0.76%. After 3hr incubation at 37C, 3 uL/well CellTiter-Glo luminescent cell viability reagent (Promega Corporation, Madison, WI) was added using a Flying Reagent Dispenser (FRD) (Aurora Discovery, CA). After incubation at room temperature for 30 min, the luminescence intensity was read using a ViewLux plate reader (PerkinElmer, Waltham, MA).
# Potency is the fitted concentration of half-maximal effect.
row,SMILES,Potency
1,CC(=O)[C@H]1CC[C@H]2[C@@H]3CC[C@H]4C[C@](C)(O)CC[C@]4(C)[C@H]3CC[C@]12C,inactive
2,II,80 µM (active)
3,O=Cc1ccc(Cl)cc1Cl,inactive
4,C=CCOC(C)=O,inactive
5,C[C@@H]1CC[C@H]2[C@@H](C)C(=O)O[C@@H]3O[C@@]4(C)CC[C@@H]1[C@]32OO4,inactive
6,Clc1ccc(C(OCCN2CCCCC2)c2ccccc2)cc1 (stereo not given),inactive
7,C=CC(C)=O,inactive
8,CCCCCCCCCCOC(=O)c1ccccc1C(=O)OCCCCCCCCCC,inactive
9,CCn1cc[n+](C)c1,inactive and 102 µM (active)
10,O=C1NCN(c2ccccc2)C12CCN(CCCOc1ccc(F)cc1)CC2,inactive
11,CCOC(=O)COc1cc(-c2nn(C)c(OC(F)F)c2Cl)c(F)cc1Cl,inactive
12,Cc1ccccc1CCl,inactive
13,C(=NC1CCCCC1)=NC1CCCCC1,25.5 µM (active) and 14.2 µM (active)
14,O=C(O)C(F)(F)C(F)(F)C(F)(F)C(F)(F)C(F)(F)C(F)(F)C(F)(F)C(F)(F)C(F)(F)C(F)(F)F,inactive
15,Nc1nc(=S)[nH][nH]1,inactive
16,CCCCCCCCCC(=O)O[C@H]1CC[C@H]2[C@@H]3CCC4=CC(=O)CC[C@@H]4[C@H]3CC[C@]12C,inactive
17,ClC=C(Cl)Cl,inactive
18,COC1=CC(=O)O[C@@H](CCc2ccccc2)C1,inactive
19,CN1C(=O)C(O)N=C(c2ccccc2)c2cc(Cl)ccc21 (stereo not given),inactive
20,CCOC(=O)CBr,inactive

row,SMILES,Potency
1,Nc1nc(N)nc(N)n1,inactive
2,CCCCCCCCOC(=O)c1ccc(C(=O)OCCCCCCCC)c(C(=O)OCCCCCCCC)c1,inactive
3,Clc1cccc(SC2CCNCC2)n1,inactive
4,CCOc1ccc(C(C)(C)COCc2cccc(Oc3ccccc3)c2)cc1,inactive
5,Cn1cc[n+](C)c1 (tested in a mixture with another compound),inactive
6,COC(N)=O,inactive
7,OCCCBr,inactive
8,C/C=C/C=O,inactive
9,CCCCOC(=O)c1ccccc1C(=O)OCc1ccccc1,inactive
10,CN1C(=O)NC(=O)C(C)(C2=CCCCC2)C1=O (stereo not given),inactive
11,O=C(C(Cl)(Cl)Cl)C(Cl)(Cl)Cl,inactive
12,Nc1ccc(N=Nc2ccc(-c3ccc(N=Nc4c(S(=O)(=O)O)cc5cc(S(=O)(=O)O)c(N=Nc6ccccc6)c(O)c5c4N)cc3)cc2)c(N)c1,11.5 µM (active)
13,CCC(Br)(CC)C(=O)NC(N)=O,inactive
14,CCCC(=O)Cl,inactive
15,COC(=O)C(C)N(C(=O)Cc1ccccc1)c1c(C)cccc1C (stereo not given),inactive
16,N#CCc1ccccc1,inactive
17,Cn1sc(Cl)cc1=O,inactive
18,S=C=NCc1ccccc1,inactive
19,CC(C)N(C(=O)COc1nnc(C(F)(F)F)s1)c1ccc(F)cc1,inactive
20,CCCCN=C=O,inactive
